In PubChem BioAssay (EPA / NIEHS):
Values joined by “and” are separate entries in the source; they are usually repeats but may differ in a detail not shown here. Identical values can stand only once. Active and inactive are the calls of the source. The calls were made as follows: active = hit-call score of the fitted dose curve at least 0.9, where 1 is the maximum; inactive = score below 0.9.

How the values were obtained:
[1] = BSK_hDFCGF_SRB: Viability Assessment in the BioMAP Diversity Plus: hDFCGF Assay (AID 2283061); conditions: primary human foreskin fibroblasts;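 also: cells exposed to compound for 24 h before the read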
Outline: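 Human foreskin primary fibroblasts were treated with compound and assessed 24 h after dosing. Total protein was measured by sulforhodamine B staining (0.1% SRB after 10% TCA fixation, 560 nm read) as a cytotoxicity marker, with bidirectional fitting against DMSO baseline.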

[2] = read-out: TIMP metallopeptidase inhibitor 1 (TIMP1), TIMP1 (gene 7076); assay: BSK_hDFCGF_TIMP1: BioMAP Diversity Plus: hDFCGF Assay for TIMP metallopeptidase inhibitor 1 (TIMP1) Biomarker Activity (AID 2283062); conditions: primary human foreskin fibroblasts; actives raise or lower the signal
Outline: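 Primary human foreskin fibroblasts in the hDFCGF system were dosed with compound for 24 h, then TIMP-1 was measured by ELISA. Activity was fitted bidirectionally relative to DMSO control; parallel SRB staining assessed cytotoxicity.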

[3] = read-out: Monokine induced gamma interferon (MIG), CXCL9 (gene 4283); assay: BSK_hDFCGF_MIG: BioMAP Diversity Plus: hDFCGF Assay for Monokine induced gamma interferon (MIG) Biomarker Activity (AID 2283063); conditions: primary human foreskin fibroblasts; actives raise or lower the signal
Outline: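 ELISA read-out of MIG from primary human dermal fibroblasts 24 h post-dosing. Gain or loss of signal fitted bidirectionally, DMSO as baseline.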

[4] = read-out: Matrix Metallopeptidase 1 (MMP1), MMP1 (gene 4312); assay: BSK_hDFCGF_MMP1: BioMAP Diversity Plus: hDFCGF Assay for Matrix Metallopeptidase 1 (MMP1) Biomarker Activity (AID 2283064); conditions: primary human foreskin fibroblasts; actives raise or lower the signal
Outline: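 MMP1 levels quantified by ELISA 24 h after dosing human dermal fibroblast cultures, with parallel SRB total-protein staining for overt cytotoxicity. Data fitted in both directions against DMSO baseline.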

[5] = read-out: Vascular cell adhesion molecule 1 (VCAM1), VCAM1 (gene 7412); assay: BSK_hDFCGF_VCAM1: BioMAP Diversity Plus: hDFCGF Assay for Vascular cell adhesion molecule 1 (VCAM1) Biomarker Activity (AID 2283065); conditions: primary human foreskin fibroblasts; actives raise or lower the signal;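 as to AC50: VCAM-1 protein level quantified by ELISA after 24 h chemical exposure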
Outline: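 Primary human foreskin fibroblasts (hDFCGF system) were dosed with chemical and VCAM-1 was measured by ELISA 24 h later. Bidirectional curve fitting used DMSO as negative control and activity baseline.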

[6] = read-out: Intercellular Adhesion Molecule 1 (ICAM1), ICAM1 (gene 3383); assay: BSK_KF3CT_ICAM1: BioMAP Diversity Plus: KF3CT Assay for Intercellular Adhesion Molecule 1 (ICAM1) Biomarker Activity (AID 2283067); conditions: primary human keratinocytes with fibroblasts; actives raise or lower the signal
Outline: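 Human keratinocyte plus foreskin fibroblast primary co-culture was exposed to chemical for 24 h. ICAM-1 was then quantified by ELISA, and the data were fit bidirectionally against DMSO as the negative control and baseline.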

[7] = read-out: Interferon-gamma inducible Protein 10 (IP10), CXCL10 (gene 3627); assay: BSK_KF3CT_IP10: BioMAP Diversity Plus: KF3CT Assay for Interferon-gamma inducible Protein 10 (IP10) Biomarker Activity (AID 2283068); conditions: primary human keratinocytes with fibroblasts; actives raise or lower the signal
Outline: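 Signal is secreted/surface IP-10 by ELISA in a human primary skin co-culture of keratinocytes and foreskin fibroblasts, taken 24 h post-dosing; DMSO served as negative control.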

[8] = BSK_KF3CT_SRB: Viability Assessment in the BioMAP Diversity Plus: KF3CT Assay (AID 2283069); conditions: primary human keratinocytes with fibroblasts
Outline: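 Cytotoxicity was gauged by SRB staining (0.1% SRB, 10% TCA fixation, 560 nm) of parallel cultures at 24 h. The cells were primary human skin keratinocytes co-cultured with fibroblasts, and activity was fitted in both directions against DMSO.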

[9] = read-out: Interleukin-1 alpha (IL1a), IL1A (gene 3552); assay: BSK_KF3CT_IL1a: BioMAP Diversity Plus: KF3CT Assay for Interleukin-1 alpha (IL1a) Biomarker Activity (AID 2283070); conditions: primary human keratinocytes with fibroblasts; actives raise or lower the signal
Outline: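 IL-1a was detected by ELISA 24 h after chemical treatment of a co-culture of human skin keratinocytes and foreskin fibroblasts. Gain or loss of signal was fitted against the DMSO baseline.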

[10] = read-out: Plasminogen activator inhibitor-1 (PAI1), SERPINE1 (gene 5054); assay: BSK_hDFCGF_PAI1: BioMAP Diversity Plus: hDFCGF Assay for Plasminogen activator inhibitor-1 (PAI1) Biomarker Activity (AID 2283066); conditions: primary human foreskin fibroblasts; actives raise or lower the signal
Outline: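 Fibroblasts from human foreskin were treated with test chemical. After 24 h, PAI-1 was measured by ELISA. Activity was fitted in both directions relative to DMSO.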

Measured: AC50

O=P(O)(O)CCC(F)(F)C(F)(F)C(F)(F)C(F)(F)C(F)(F)C(F)(F)F
not listed: [10]
inactive: all other assays above

CC(C)(C)c1ccc(O)c(O)c1
active: [1] 31.8 µM | [2] 31.6 µM | [4] 30.6 µM | [5] 15.5 µM | [6] 5.79 µM | [7] 33.8 µM | [9] 13 µM

O=C1c2ccc(O)c(O)c2C(=O)c2c(O)ccc(O)c21
not listed: [3] | [8]
inactive: all other assays above

CN(C)c1ccc(C(=C2C=CC(=[N+](C)C)C=C2)c2ccccc2)cc1
active: [1] 0.0082 µM | [2] 0.0082 µM | [4] 0.765 µM | [10] 0.0185 µM | [6] 0.516 µM | [7] 0.39 µM | [9] 0.359 µM

CCCCC=O
inactive: [1] | [2] | [4] | [6] | [7] | [9]

COC1=CC(=O)C[C@@H](C)[C@]12Oc1c(Cl)c(OC)cc(OC)c1C2=O
inactive: [1] | [2] | [4] | [6] | [7]
active: [9] 1.98 µM

C=CC(=O)OCCC(F)(F)C(F)(F)C(F)(F)C(F)(F)C(F)(F)C(F)(F)C(F)(F)C(F)(F)F
not listed: [3] | [5] | [8]
inactive: all other assays above

O=C(NO)c1ccccc1
inactive: [1] | [2] | [4] | [6] | [7] | [9]

O=C(c1ccccc1)c1ccccc1
not listed: [3] | [5] | [8]
inactive: all other assays above

NC(=NCCCCCCN=C(N)/N=C(\N)Nc1ccc(Cl)cc1)/N=C(\N)Nc1ccc(Cl)cc1
active: [1] 4.77 µM | [2] 6.5 µM | [4] 7.45 µM | [6] 7.53 µM | [7] 6.16 µM | [9] 4.32 µM

OCC(CO)(CBr)CBr
inactive: [1] | [2] | [4] | [6] | [7] | [9]

CCCCCCCCCCCCOS(=O)(=O)O
inactive: [6]
active: [1] 28 µM | [2] 32 µM | [4] 32.7 µM | [7] 33.4 µM | [8] 33.7 µM | [9] 20 µM

Oc1ccc(Cc2ccccc2O)cc1
not listed: [3] | [5] | [10]
inactive: all other assays above

CCCCCCCCCCCC
inactive: [8]
active: [1] 8.02 µM and 11.1 µM | [2] 7.88 µM and 9.41 µM | [4] 5.36 µM and 7.16 µM | [6] 15.2 µM and 15.8 µM | [7] 11.1 µM and 10.1 µM | [9] 11.4 µM and 12.2 µM

C=CC(C)(CCC=C(C)C)OC(C)=O (stereo unspecified)
inactive: [2] | [4] | [6] | [7] | [9]
active: [1] 36.1 µM

O=C(O)C(F)(F)OC(F)(F)C(F)(F)OC(F)(F)C(F)(F)OC(F)(F)C(F)(F)C(F)(F)C(F)(F)F
active: [1] 8.7 µM and 8.8 µM | [2] 10.6 µM and 8.08 µM | [4] 7.6 µM and 8.44 µM | [5] 7.84 µM and 6.66 µM | [6] 20.7 µM and 21.8 µM | [7] 7.51 µM and 7.14 µM | [9] 14.2 µM and 11.1 µM

COc1cc(OC)nc(NC(=O)NS(=O)(=O)Nc2ccccc2C(=O)N(C)C)n1
inactive: [1] | [2] | [4] | [6] | [7] | [9]

CN(Cc1cnc2nc(N)nc(N)c2n1)c1ccc(C(=O)N[C@@H](CCC(=O)O)C(=O)O)cc1
not listed: [3] | [5] | [10]
inactive: all other assays above

Cc1ccc(C(=O)c2ccccc2)cc1
inactive: [1] | [6] | [7]
active: [2] 31.4 µM | [4] 30.7 µM | [10] 20 µM | [9] 20 µM

CCCCC(CC)C(=O)O (stereo unspecified)
not listed: [3] | [5] | [8]
inactive: all other assays above

OCC(F)(F)C(F)(F)C(F)(F)C(F)(F)C(F)(F)C(F)(F)C(F)(F)C(F)(F)C(F)(F)C(F)(F)C(F)(F)F
inactive: [1] | [2] | [4] | [6] | [7] | [9]

O=C(CCCN1CCC(O)(c2ccc(Cl)cc2)CC1)c1ccc(F)cc1
inactive: [1] | [2] | [4] | [6] | [7] | [9]

CC[N+](CC)(CC)Cc1ccccc1
not listed: [3] | [5] | [8]
inactive: all other assays above

CN(CCO)S(=O)(=O)C(F)(F)C(F)(F)C(F)(F)C(F)(F)C(F)(F)C(F)(F)C(F)(F)C(F)(F)F
not listed: [3] | [5] | [10]
inactive: all other assays above

O=C1OC2(c3ccccc31)c1cc(I)c(O)c(I)c1Oc1c2cc(I)c(O)c1I
active: [2] 6.04 µM | [4] 7.71 µM | [6] 17.4 µM | [7] 18.4 µM | [9] 4.82 µM
inactive: [1]

O=C(NCc1ncc(C(F)(F)F)cc1Cl)c1c(Cl)cccc1Cl
inactive: [1] | [2] | [4] | [6] | [7] | [9]

CCCCC(CC)C(=O)OCCOCCOCCOCCOC(=O)C(CC)CCCC (stereo unspecified)
not listed: [3] | [5] | [10]
inactive: all other assays above

CCCCCc1ccc(O)cc1
active: [1] 28.9 µM | [2] 20 µM | [4] 20 µM | [6] 27.6 µM | [7] 29.2 µM | [9] 20 µM

CCCCc1oc2ccccc2c1C(=O)c1cc(I)c(OCCN(CC)CC)c(I)c1
active: [1] 4.64 µM | [2] 9.35 µM | [4] 9.45 µM | [6] 22.8 µM | [7] 8.36 µM | [9] 9.69 µM

O=P(O)(O)CCC(F)(F)C(F)(F)C(F)(F)C(F)(F)C(F)(F)C(F)(F)C(F)(F)C(F)(F)F
not listed: [3] | [5] | [10]
inactive: all other assays above

Cc1[nH]nc2c1N=C(c1ccccc1Cl)c1cc([N+](=O)[O-])ccc1N2
inactive: [1] | [2] | [6] | [7] | [9]
active: [4] 2.47 µM
